The whole screen tested about 340,000 compounds, of which about 2,100 (0.62%) were called active.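 How the source made its calls: active means first-screen hits whose inhibition reached a set limit at any dose in the follow-up dose series; inconclusive means inhibition above the set first-screen limit but never retested; inactive means the rest.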 Not all results are given here. Measured potencies and affinities stand elsewhere.

As usually defined, the inhibition is the change of the read-out against control, counted positive when it falls.

The target of this experiment is Rac GTPase-activating protein 1 (Homo sapiens) (UniProt Q9H0H5). Put plainly: blockers of MgcRacGAP-driven Rac1 GTP hydrolysis – biochemical, ADP Hunter fluorescence, primary and confirmatory, confirmation (AID 624330).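 Further: fluorescence reports GDP produced by GAP-driven GTP hydrolysis.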 Conditions: MgcRacGAP-stimulated Rac1 GTP hydrolysis, at 30 µM, stronger effect = higher value, GST-tagged Rac1 F28L mutant substrate.
Chain of Rac GTPase-activating protein 1 (Homo sapiens) (Q9H0H5 whole entry, looked up): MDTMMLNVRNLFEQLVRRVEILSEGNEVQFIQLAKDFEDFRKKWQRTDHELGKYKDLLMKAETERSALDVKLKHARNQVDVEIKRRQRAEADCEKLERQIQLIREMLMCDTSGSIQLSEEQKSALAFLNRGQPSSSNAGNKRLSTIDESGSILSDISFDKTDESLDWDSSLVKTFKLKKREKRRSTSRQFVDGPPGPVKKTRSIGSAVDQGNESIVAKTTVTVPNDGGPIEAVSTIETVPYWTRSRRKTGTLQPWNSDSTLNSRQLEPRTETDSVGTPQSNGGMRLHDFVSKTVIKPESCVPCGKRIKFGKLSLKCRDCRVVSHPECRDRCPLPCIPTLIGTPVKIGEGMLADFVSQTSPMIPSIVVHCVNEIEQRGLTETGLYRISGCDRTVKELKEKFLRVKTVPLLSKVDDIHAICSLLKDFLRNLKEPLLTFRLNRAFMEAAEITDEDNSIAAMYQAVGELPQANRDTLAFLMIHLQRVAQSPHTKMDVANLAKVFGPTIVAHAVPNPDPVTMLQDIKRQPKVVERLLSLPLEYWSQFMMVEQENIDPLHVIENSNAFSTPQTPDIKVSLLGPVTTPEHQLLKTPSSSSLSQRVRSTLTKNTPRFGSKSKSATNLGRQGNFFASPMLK
On to `O=C(c1ccc(Br)o1)N1CC=C(c2ccccc2)CC1`, for which the inhibition is -9.29% (inactive).
The value for `COCCCNC(=O)C1CCCN(S(C)(=O)=O)C1` (configuration not stated) was 4.1% (inactive); that for `N=c1c(S(=O)(=O)c2ccc(Br)cc2)cc2c(=O)n3ccccc3nc2n1C1CCCC1` was 3.79% (inactive).
Turning to `N#CCC(=O)Nn1c(=S)[nH]c2ccccc2c1=O`, the inhibition was 3.15% (inactive).
The figure for `CCSCCOC(=O)C1=C(C)NC(=O)NC1c1ccccc1` (configuration not stated) is 2.5% (inactive); for `CCCCNC(=O)CNC(=S)N(Cc1cc(OC)c(OC)c(OC)c1)C1CCCC1` it is 5.07% (inactive); for `COc1ccccc1N1CCN(CCCC(=O)c2ccc(F)cc2)CC1` it is 8.13% (inactive).
The figure for `COc1ccccc1N1CCN(CCCCOc2ccc(F)cc2)CC1` is 4.56% (inactive); for `COc1ccc(C(=O)CN2CCN(c3ccc(F)cc3)CC2)cc1` it is 11.7% (inactive); for `COc1ccccc1N1CCN(CCCCCCOc2ccc(F)cc2)CC1` it is 7.05% (inactive).
The figure for `CCN(CC)S(=O)(=O)c1ccc(NC(=O)C(OC)c2ccccc2)cc1` (configuration not stated) is 11.8% (inactive); for `C/C(=N\Nc1ccccn1)c1ccc(C#N)cc1` it is 6.31% (inactive).
For the compound `Cc1nn(CC(=O)N2CCc3ccccc3C2)c(C)c1[N+](=O)[O-]`, the inhibition was 4.25% (inactive).
Regarding `Nc1ccc(-c2nc3ccccc3o2)cc1`, the inhibition was 4.77% (inactive).
In the case of `Nc1ccc(-c2nc3cc(N)ccc3o2)cc1`, the inhibition was 17.5% (inactive).
As to `COc1ccc(CC(=O)OCC(=O)NCc2ccc(Cl)cc2)cc1`, the inhibition is -11.6% (inactive).
Turning to `COc1cccc(NC(=O)COC(=O)c2ccccc2C(=O)N2CCN(c3ccccc3)CC2)c1`, the inhibition was -5.54% (inactive).
On to `Cc1ccccc1N(CC(=O)N1CCCC1)S(=O)(=O)c1ccc(Cl)cc1`, for which the inhibition was 5.47% (inactive).
With `CCOc1ccc2nc(-c3ccccc3)nc(SCC(=O)Nc3ncc(C)s3)c2c1`, the inhibition is -5.25% (inactive).
The figure for `O=C(COc1ccc2c3c(c(=O)oc2c1)CCC3)N1CCCC1` is 11.2% (inactive); for `CSc1ncccc1C(=O)NCC1CCCCC1` it is 6.8% (inactive); for `CC(C)C(=O)Nc1ccc2c(c1)Cc1cc(NC(=O)C(C)C)ccc1-2` it is 12.2% (inactive).
In the case of `COc1cc2c(cc1NC(=O)C(F)(F)F)-c1ccc(NC(=O)C(F)(F)F)cc1C2`, the inhibition is 4.33% (inactive).
The figure for `CCOc1ccc(/C=N\NC(=O)CC(=O)NCCc2ccccc2)cc1` is 13% (inactive); for `COc1ccc(/C=N\NC(=O)CNC(=O)C(c2ccccc2)c2ccccc2)cc1[N+](=O)[O-]` it is -25.7% (inactive); for `COc1cc(C(=O)N/N=C/c2ccc(OC(=O)c3ccccc3Cl)c(OC)c2)ccc1O` it is 17.8% (inactive).
The value for `Cc1ccc(/C=N\NC(=O)CC(=O)NCCc2ccccc2)cc1` was -1.99% (inactive); that for `COc1ccc(/C=N/NC(=O)CCc2ccccc2)cc1O` was 26.6% (inactive).
The figure for `COc1ccc(NC(=O)CCNC(=O)c2ccccc2Cl)cc1OC` is 9.17% (inactive).
With `O=C(CNC(=O)C(c1ccccc1)c1ccccc1)N/N=C\c1cccc(O)c1`, the inhibition is 6.95% (inactive).
The figure for `COc1cccc(/C=N/NC(=O)CCc2ccccc2)c1` is 8.09% (inactive); for `COCCN(C(=O)COC(=O)c1ccc(Br)o1)c1c(N)n(Cc2ccccc2)c(=O)[nH]c1=O` it is 7.5% (inactive).
As to `O=c1[nH]c(CSc2ncccn2)nc2c1cnn2-c1ccccc1`, the inhibition is 9.39% (inactive).
Consider `Fc1ccc(-n2cc(CNCCc3cccnc3)c(-c3ccccc3Cl)n2)cc1`, for which the inhibition is 5.92% (inactive).
The value for `C=CC[C@@H](CC(=O)N(CCO)Cc1ccccc1)C(=O)N[C@H](COC(=O)[C@@H](CC=C)Cc1ccc(F)cc1)C(C)(C)C` was 4.96% (inactive); that for `CC1(C)CC(=O)C(CC2C(=O)CC(C)(C)CC2=O)C(=O)C1` was 12.9% (inactive).
The figure for `COC(=O)c1cccnc1SCc1ccccc1` is 3.27% (inactive).
The value for `CCOc1ncccc1C(=O)Nc1cccc(S(=O)(=O)N2CCOCC2)c1` was 3.19% (inactive); that for `COC(=O)CCNC(=O)Cn1cnc2sc3c(c2c1=O)CCCC3` was 3.18% (inactive); that for `CC1(C)CC(=O)N(Cc2ccccc2)C(=O)C1` was 2.51% (inactive).
Regarding `O=C(NCCc1ccc(F)cc1)C(=O)NCC1CCCN1S(=O)(=O)c1cccs1` (configuration not stated), the inhibition was -7.17% (inactive).
On to `COc1cc(/C=N/NC(=O)C(=O)NCc2ccco2)ccc1O`, for which the inhibition is 17.7% (inactive).
With `COc1ccc(/C=N/NC(=O)/C(=C/c2ccccc2)CCO)cc1`, the inhibition is 8.48% (inactive).
Consider `COc1ccc(/C=N/NC(=O)CC(=O)NCCc2ccccc2)cc1OC`, for which the inhibition was 1.81% (inactive).
The value for `COC(=O)c1ccc(/C=N\NC(=O)CC(=O)NCCc2ccccc2)cc1` was 0.63% (inactive); that for `CC(C(=O)Nc1ccc(S(=O)(=O)N2CCOCC2)cc1)N1CCN(c2ccccn2)CC1` (configuration not stated) was -2.88% (inactive).
The figure for `CCc1cc(C(=O)OC)c(NC(=O)CC2NCCNC2=O)s1` (configuration not stated) is 0.55% (inactive); for `CC(C)OCC(O)CN1CCNCC1` (configuration not stated) it is 5.48% (inactive); for `OC(COc1ccccc1Br)CN1CCNCC1` (configuration not stated) it is 1.5% (inactive).
The value for `CC(C)CN(CC(C)C)C(=O)C12CCC(C)(C(=O)C1)C2(C)C` (configuration not stated) was -15.8% (inactive); that for `Cc1ccc(NC2CCCN(C(=O)c3cccs3)C2)cc1C` (configuration not stated) was 22.5% (inactive).
As for `CCOc1ccc(OCc2ccc(C(=O)N3CCCC(C)C3)cc2)cc1` (configuration not stated), the inhibition was 0.96% (inactive).
Take `COc1ccccc1NC(=O)CN1CCN(c2ccccc2)CC1`: the inhibition is 3.59% (inactive).
`CCCCCNCC(=O)Nc1cc(C(F)(F)F)ccc1OCCOC`: the inhibition was 29.2% (inactive).
The figure for `COCCOc1ccc(C(F)(F)F)cc1NC(=O)c1ccc(C(F)(F)F)cc1` is -6.51% (inactive); for `Cc1ccc(NC(=O)CN2CCCCCC2)cc1Br` it is 24.2% (inactive).
`CN1CCN(CC(=O)Nc2ccccc2Oc2ccccc2)CC1`: the inhibition is 4.33% (inactive).
The value for `Cc1nccn1CC(=O)N/N=C/c1cc(Br)cs1` was 3.63% (inactive); that for `O=C(Cc1ccccc1)N/N=C/c1cc(Br)cs1` was 10.7% (inactive); that for `Cc1ccc(NC(=O)CN2CCCC2)cc1Br` was 30.6% (inactive).
The value for `O=C(CNC(=O)c1ccccc1)NCC(O)c1ccc([N+](=O)[O-])cc1` (configuration not stated) was -4.75% (inactive); that for `CCOCCCNC(=O)Cn1cnc2sc(C)c(S(=O)(=O)N3CCN(c4ncccn4)CC3)c2c1=O` was 2.97% (inactive).
